About 2,000 (36%) of roughly 5,500 compounds were called active. About 18% were inconclusive and are not listed. Cut-off read from the data, not from the text of the source: active = normalized growth mostly below about 0.91 (no sharp cut-off); inconclusive = no clear call, values can overlap the other calls; inactive = mostly above about 0.92. This is one part of the list.
Test: chemical genetic growth profiling, strain panel (AID 1159580);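 note: tested at 20 µM; growth read once vehicle control cultures reached saturation at 30 °C; 1 = growth at the plate median or of vehicle wells; lower values mean less growth of the strain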
Details: S. cerevisiae deletion strains, growth OD

Measured: normalized growth

NCCCCCCCCCCN
inactive: locus YAL040C, strain CLN3, stronger effect = lower value 1.01 | locus YCL061C, strain MRC1 (second series), stronger effect = lower value 1.01 | locus YDR150W, strain NUM1, stronger effect = lower value 1.01 | locus YDR363W, strain ESC2, stronger effect = lower value 1.03 | locus YER002W, strain NOP16, stronger effect = lower value 1.01 | locus YNL175C, strain NOP13, stronger effect = lower value 1.01 | locus YNL197C, strain WHI3, stronger effect = lower value 1 | locus YNL224C, strain SQS1, stronger effect = lower value 1 | locus YOR083W, strain WHI5 (second series), stronger effect = lower value 1.02 | locus YPL241C, strain CIN2, stronger effect = lower value 1.01

C/C(=N/OC(=O)Nc1ccc(Cl)cc1)c1ccc2c(c1)CCO2
inactive: locus YAR019C, strain CDC15, stronger effect = lower value 0.946 | locus YBL105C, strain PKC1, stronger effect = lower value 0.95 | locus YBR135W, strain CKS1, stronger effect = lower value 0.954 | locus YBR136W, strain MEC1, stronger effect = lower value 0.95 | locus YBR160W, strain CDC28, stronger effect = lower value 0.943 | locus YDL017W, strain CDC7, stronger effect = lower value 0.947 | locus YDL028C, strain MPS1, stronger effect = lower value 0.955 | locus YDL101C, strain DUN1, stronger effect = lower value 0.948 | locus YDL108W, strain KIN28, stronger effect = lower value 0.966 | locus YDL132W, strain cdc53, stronger effect = lower value 0.935 | locus YDL214C, strain PRR2, stronger effect = lower value 0.868 | locus YDR052C, strain DBF4, stronger effect = lower value 0.957 | locus YDR054C, strain cdc34, stronger effect = lower value 0.93 | locus YDR226W, strain ADK1, stronger effect = lower value 0.949 | locus YDR477W, strain SNF1, stronger effect = lower value 0.853 | locus YER123W, strain YCK3, stronger effect = lower value 0.858 | locus YER133W, strain GLC7, stronger effect = lower value 0.837 | locus YFL009W, strain cdc4, stronger effect = lower value 0.949 | locus YFL029C, strain CAK1, stronger effect = lower value 0.939 | locus YFR003C, strain YPI1, stronger effect = lower value 0.959 | locus YFR019W, strain FAB1, stronger effect = lower value 0.93 | locus YFR028C, strain CDC14, stronger effect = lower value 0.953 | locus YGR040W, strain KSS1, stronger effect = lower value 0.835 | locus YGR052W, strain FMP48, stronger effect = lower value 0.908 | locus YGR092W, strain DBF2, stronger effect = lower value 0.599 | locus YHR079C, strain IRE1, stronger effect = lower value 0.775 | locus YHR082C, strain KSP1, stronger effect = lower value 0.838 | locus YHR205W, strain SCH9, stronger effect = lower value 0.756 | locus YIL147C, strain SLN1, stronger effect = lower value 0.949 | locus YJL095W, strain BCK1, stronger effect = lower value 0.69 | locus YJL128C, strain PBS2, stronger effect = lower value 0.951 | locus YJL157C, strain FAR1, stronger effect = lower value 0.852 | locus YJR016C, strain ILV3, stronger effect = lower value 0.938 | locus YJR066W, strain TOR1 (second series), stronger effect = lower value 0.745 | locus YJR066W, strain TOR1, stronger effect = lower value 0.727 | locus YKL048C, strain ELM1, stronger effect = lower value 0.966 | locus YKL067W, strain YNK1, stronger effect = lower value 0.891 | locus YKL101W, strain HSL1, stronger effect = lower value 0.92 | locus YKL193C, strain SDS22, stronger effect = lower value 0.941 | locus YKL203C, strain TOR2, stronger effect = lower value 0.85 | locus YLR133W, strain CKI1, stronger effect = lower value 0.884 | locus YLR403W, strain SFP1, stronger effect = lower value 0.777 | locus YML070W, strain DAK1, stronger effect = lower value 0.874 | locus YMR001C, strain CDC5, stronger effect = lower value 0.946 | locus YMR205C, strain PFK2 (second series), stronger effect = lower value 0.908 | locus YMR277W, strain FCP1, stronger effect = lower value 0.949 | locus YNL006W, strain LST8, stronger effect = lower value 0.97 | locus YNL020C, strain ARK1, stronger effect = lower value 0.873 | locus YNL161W, strain CBK1, stronger effect = lower value 0.951 | locus YNL183C, strain NPR1, stronger effect = lower value 0.775 | locus YNL207W, strain RIO2, stronger effect = lower value 0.936 | locus YNL222W, strain SSU72, stronger effect = lower value 0.954 | locus YNL307C, strain MCK1 (second series), stronger effect = lower value 0.832 | locus YOL078W, strain AVO1, stronger effect = lower value 0.951 | locus YOL136C, strain PFK27, stronger effect = lower value 0.864 | locus YOR061W, strain CKA2, stronger effect = lower value 0.873 | locus YOR119C, strain RIO1, stronger effect = lower value 0.894 | locus YOR231W, strain MKK1, stronger effect = lower value 0.808 | locus YOR329C, strain SCD5, stronger effect = lower value 0.956 | locus YPL031C, strain PHO85, stronger effect = lower value 0.806 | locus YPL153C, strain RAD53, stronger effect = lower value 0.846 | locus YPL204W, strain HRR25, stronger effect = lower value 0.803 | locus YPL209C, strain IPL1, stronger effect = lower value 0.956 | locus YPR025C, strain CCL1, stronger effect = lower value 0.955 | locus YPR106W, strain ISR1, stronger effect = lower value 0.959 | locus YPR111W, strain DBF20, stronger effect = lower value 0.96 | strain NNK1, stronger effect = lower value 0.951 | strain TSCII, stronger effect = lower value 0.938
active: locus YHR030C, strain SLT2, stronger effect = lower value 0.607 | locus YLR113W, strain HOG1, stronger effect = lower value 0.755 | locus YPL256C, strain CLN2, stronger effect = lower value 0.853

Source: PubChem BioAssay AID1159580 (chemical genetic matrix, 2015)
